Data taken from PubChem BioAssay (Tox21).
Results filed as inconclusive are left out. Active and inactive are the calls of the source. Unless noted, the call rests on the fitted dose curve; in most records, active means well fitted curve in the direction sought with a large enough effect in the repeat runs; inconclusive means weak or mixed curves; inactive means no such curve, though single readings can be large; an effect the other way counts as inactive or inconclusive.

Key:
[1] = target: Nuclear receptor subfamily 1 group I member 3 (Homo sapiens) (UniProt Q14994); assay: qHTS assay to identify small molecule agonists of the constitutive androstane receptor (CAR) signaling pathway (AID 1224839);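 further: HepG2 cells stably carrying human CAR and a CYP2B6 luciferase reporter; series mostly up to about 92 µM; nearly all actives have a fitted effect of over 15% in size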
Procedure, shortened: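 HepG2-CYP2B6-hCAR cells, 2500/well, 4 h pre-incubation; compounds 15 conc.; PK11195 0.75 uM final; 24 h, 37 C/5% CO2; ONE-Glo luciferase read.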

[2] = qHTS assay to identify small molecule antagonists of the estrogen related receptor signaling pathway with the pleiotropic PPARgamma coactivator (PGC) from Tox21 10K library - cell viability counter screen (AID 1224840; active means well fitted cell-killing curve with a large enough effect in the repeat runs, not every such curve was filed as active; further: nearly all actives have a fitted effect of over 40% in size)
Procedure, shortened: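 Multiplexed viability counter screen in the PGC/ERR cell line: cells treated with DMSO-dissolved compounds for 17.5 hours at 37 C, then viability measured as CellTiter-Fluor fluorescence.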

[3] = qHTS assay to identify small molecule agonists of the estrogen related receptor signaling pathway with the pleiotropic PPARgamma coactivator (PGC) from Tox21 10K library (AID 1224842); further: nearly all actives have a fitted effect of over 15% in size
Procedure, shortened: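 PGC/ERR reporter cells (NTP line) were seeded 2,000 per well, rested 6 h at 37 C/5% CO2, then pin-dosed with compounds in DMSO for 18 h at 37 C; luciferase read by One-Glo luminescence after 30 min at room temperature.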

[4] = qHTS assay to identify small molecule agonists of the hypoxia (HIF-1) signaling pathway - cell viability counter screen (AID 1224844; calls by dose curve; further: nearly all actives have a fitted effect of over 50% in size)
Procedure, shortened: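 Cytotoxicity was measured in parallel with the HRE-driven beta-lactamase readout: after 17 hrs of compound exposure at 37C, HRE-bla ME-180 cells received CellTiter-Glo and luminescence was recorded 30 min later.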

[5] = qHTS assay to identify small molecule agonists of H2AX (AID 1224845; active means well fitted activation curve with a large enough effect in the signal ratio in the repeat runs, not every such curve was filed as active; the % refers to the signal ratio)
Procedure, shortened: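 Wild-type CHO-K1 cells plated overnight, then exposed 3 hr at 37C to compounds at 15 concentrations (0.76% DMSO). Lysed, then HTRF anti-pH2AX(S139)-cryptate/anti-H2AX-d2 detection after 24 hr at room temperature; emissions 665 and 620 nm.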

[6] = qHTS assay to identify small molecule agonists of the hypoxia (HIF-1) signaling pathway (AID 1224846; active means well fitted activation curve with a large enough effect in the signal ratio in the repeat runs, not every such curve was filed as active; the % refers to the signal ratio)
Procedure, shortened: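 Compounds from the Tox21 10K library, dissolved in DMSO, are tested for induction of a hypoxia response element–controlled beta-lactamase reporter in ME-180 cells. Exposure lasts 17 hrs at 37C after a 5 hr settling period, followed by CCF4-AM FRET substrate.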

[7] = qHTS assay to identify small molecule agonists of H2AX - cell viability counter screen (AID 1224847; calls by dose curve; further: top concentration of the series differs between compounds; nearly all actives have a fitted effect of over 30% in size)
Procedure, shortened: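 Cells plated first: CHO-K1, 1000 per well in 10% FBS medium, incubated overnight at 37C. Then 15-point compound titration added (final DMSO 0.76%) for 3 hr. Finally CellTiter-Glo added and luminescence read.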

[8] = qHTS assay to identify small molecule antagonists of the estrogen related receptor (ERR) signaling pathway from Tox21 library (AID 1224848); further: nearly all actives have a fitted effect of over 50% in size
Procedure, shortened: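 First, 2,000 ERR cells per well were plated and held 6 h at 37 C/5% CO2. Next, compounds in DMSO were pinned in and left 18 h at 37 C. Finally, ONE-Glo was added and luminescence read after 30 min at room temperature.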

[9] = qHTS assay to identify small molecule agonists of the estrogen related receptor (ERR) signaling pathway from Tox21 library (AID 1224849; calls by dose curve; further: nearly all actives have a fitted effect of over 15% in size)
Procedure, shortened: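 Cells carrying the ERR reporter were plated and allowed to settle for 6 h, exposed to library compounds for 18 h at 37 C, then lysed with ONE-Glo and luminescence measured.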

[10] = qHTS RealTime-Glo MT Cell Viability Assay in HepG2 cells - 24 hour (AID 1224867); further: nearly all actives have a fitted effect of over 50% in size
Procedure, shortened: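 HepG2 cells (600/well) were dispensed with RealTime-Glo reagents, incubated 5 h at 37 °C, then treated with compounds in DMSO for up to 40 h. Nonlytic NanoLuc luminescence reflecting viable cells was read at each stated time point.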

[11] = qHTS RealTime-Glo MT Cell Viability Assay in HEK293 cells - 32 hour (AID 1224868); further: top concentration of the series differs between compounds; nearly all actives have a fitted effect of over 50% in size
Procedure, shortened: (§1)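 HEK293 cells seeded with NanoLuc/prosubstrate reagent, rested 5 h at 37 C, then dosed and kept at 37 C up to 40 h. Nonlytic real-time luminescence from viable cells read at 0, 8, 16, 24, 32 and 40 h.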

[12] = A CellTox Green Cytotoxicity Assay to monitor cytotoxicity in HEK293 cells - 0 hour (AID 1224869); further: nearly all actives have a fitted effect of over 50% in size
Procedure, shortened: (§2)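 Cells (HEK293, 600/well) and dye reagent are dispensed together. After 5 h at 37 C, 23 nL compound is pinned in. Plates stay at 37 C for 40 h with fluorescence read at 0h, 8h, 16h, 24h, 32h and 40h.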

[13] = qHTS RealTime-Glo MT Cell Viability Assay in HepG2 cells - 40 hour (AID 1224870); further: nearly all actives have a fitted effect of over 50% in size
Procedure, shortened: (§3)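 HepG2 cells mixed with RealTime-Glo MT reagents (NanoLuc plus cell-permeant prosubstrate) were seeded at 600 cells/well, incubated 5 h at 37 C/5% CO2, then pinned with compounds in DMSO; nonlytic luminescence tracked viability during 40 h treatment.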

[14] = qHTS RealTime-Glo MT Cell Viability Assay in HEK293 cells - 16 hour (AID 1224872)
Procedure, shortened: as §1

[15] = qHTS RealTime-Glo MT Cell Viability Assay in HepG2 cells - 8 hour (AID 1224873); further: nearly all actives have a fitted effect of over 55% in size
Procedure, shortened: as §3

[16] = qHTS RealTime-Glo MT Cell Viability Assay in HEK293 cells - 40 hour (AID 1224874); settings: RealTime-Glo luminescence; max response: hits give low values; further: nearly all actives have a fitted effect of over 50% in size
Procedure, shortened: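 Real-time viability in HEK293: signal arises when living cells convert a prosubstrate for NanoLuc in the medium, so luminescence tracks viable cell number. Compound (23 nL, DMSO) added 5 h post-seeding; kinetic reads at 0–40 h, 37 C.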

[17] = qHTS assay to identify small molecule antagonists of the estrogen related receptor signaling pathway with the pleiotropic PPARgamma coactivator (PGC) from Tox21 10K library (AID 1224841; call rule not given here)
Procedure, shortened: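 Steps: plate 2,000 PGC/ERR cells per well; incubate 6 h at 37 C with 5% CO2; transfer compounds from DMSO stocks by pin tool; incubate 18 h at 37 C; add One-Glo; measure luminescence 30 min later.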

[18] = target: Thyrotropin receptor (Homo sapiens) (UniProt P16473); assay: qHTS assay to identify small molecule agonists of the thyroid stimulating hormone receptor (TSHR) signaling pathway (AID 1224843; calls by dose curve; further: nearly all actives have a fitted effect of over 45% in size)
Procedure, shortened: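 Compounds are titrated over 15 concentrations, in triplicate, onto TSHR-HEK293 cells seeded at 800/well. Plates sit 30 min at room temperature before cAMP-d2 and anti-cAMP cryptate are added; signal is read after a further hour.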

[19] = A CellTox Green Cytotoxicity Assay to monitor cytotoxicity in HEK293 cells - 40 hour (AID 1224871); further: nearly all actives have a fitted effect of over 45% in size
Procedure, shortened: as §2

[20] = A CellTox Green Cytotoxicity Assay to monitor cytotoxicity in HEK293 cells - 24 hour (AID 1224875); further: series mostly up to about 77 µM; nearly all actives have a fitted effect of over 45% in size
Procedure, shortened: as §2
On the % scale 0 is the no-effect control and ±100 the full control effect.

Sequence of Nuclear receptor subfamily 1 group I member 3 (Homo sapiens) (Q14994 whole entry, looked up): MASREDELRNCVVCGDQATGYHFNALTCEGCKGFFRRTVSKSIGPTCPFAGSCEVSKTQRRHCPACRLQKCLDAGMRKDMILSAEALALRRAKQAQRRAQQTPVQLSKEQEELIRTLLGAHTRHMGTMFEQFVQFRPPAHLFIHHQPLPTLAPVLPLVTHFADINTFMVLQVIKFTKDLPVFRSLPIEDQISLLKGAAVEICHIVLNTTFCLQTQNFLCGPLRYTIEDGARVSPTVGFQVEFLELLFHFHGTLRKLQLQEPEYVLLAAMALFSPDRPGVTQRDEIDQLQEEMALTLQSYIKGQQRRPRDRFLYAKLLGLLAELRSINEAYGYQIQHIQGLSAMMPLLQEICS
Sequence of Thyrotropin receptor (Homo sapiens) (P16473 whole entry, looked up): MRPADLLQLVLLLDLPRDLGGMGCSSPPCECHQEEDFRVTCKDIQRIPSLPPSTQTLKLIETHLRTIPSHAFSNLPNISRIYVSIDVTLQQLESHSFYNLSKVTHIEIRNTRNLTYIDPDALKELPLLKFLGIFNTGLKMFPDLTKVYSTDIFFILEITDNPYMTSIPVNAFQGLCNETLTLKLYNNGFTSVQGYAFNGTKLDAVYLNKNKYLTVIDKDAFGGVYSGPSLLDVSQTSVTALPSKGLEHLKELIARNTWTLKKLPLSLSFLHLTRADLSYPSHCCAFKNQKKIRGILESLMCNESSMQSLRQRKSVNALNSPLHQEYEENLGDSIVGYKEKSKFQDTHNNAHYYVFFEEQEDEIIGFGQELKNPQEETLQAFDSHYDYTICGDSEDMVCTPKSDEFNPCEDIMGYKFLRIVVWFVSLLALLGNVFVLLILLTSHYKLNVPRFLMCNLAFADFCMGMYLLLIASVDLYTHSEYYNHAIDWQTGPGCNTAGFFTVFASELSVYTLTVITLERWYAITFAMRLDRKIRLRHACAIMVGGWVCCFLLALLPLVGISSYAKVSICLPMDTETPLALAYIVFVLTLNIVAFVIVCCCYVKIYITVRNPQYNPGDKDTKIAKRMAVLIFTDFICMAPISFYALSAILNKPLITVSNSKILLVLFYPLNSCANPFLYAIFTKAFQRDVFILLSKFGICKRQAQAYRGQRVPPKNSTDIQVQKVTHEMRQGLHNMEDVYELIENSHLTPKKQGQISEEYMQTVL

O=CO
inactive: activation [1] -3.71% [at 8.39 µM] | viability change, negative = cytotoxic [2] -0.178% [at 8.39 µM] | activation [3] -0.64% [at 8.39 µM] | activity change, negative = cytotoxicity [4] -0.151% [at 6.97 µM] | activation (H2AX phosphorylation) [5] 0.0105% [at 14 µM] | activation [6] -0.756% [at 7.01 µM] | activity change, negative = cytotoxicity [7] 0.103% [at 14 µM] | activity, negative = inhibition [8] -2.33% [at 8.39 µM] | activity change, positive = activation [9] -1.2% [at 8.39 µM] | activity change, negative = cytotoxicity [10] 0.773% [at 6.97 µM] | activity change, negative = cytotoxic [11] 1.16% [at 6.97 µM] | cytotoxicity [12] -3.71% [at 6.97 µM] | activity change, negative = cytotoxic [13] 17.5% [at 6.97 µM] | activity change, negative = cytotoxicity [14] 2.46% [at 6.97 µM] | viability change, negative = cytotoxic [15] -8.93% [at 6.97 µM] | max response [16] -0.6%

CC(C)(CO)[C@@H](O)C(=O)NCCCO
inactive: Potency [1] | outcome [2] | Potency [17] | outcome [3] | outcome [18] | outcome [4] | outcome [5] | Potency [7] | Potency [8] | outcome [9] | outcome [10] | Potency [11] | Potency [12] | outcome [13] | Potency [19] | Potency [14] | outcome [15] | max response [16] 4%

CCCCOC(=O)C(=O)OCCCC
inactive: Potency [1] | outcome [2] | outcome [3] | outcome [4] | outcome [5] | outcome [6] | Potency [7] | Potency [8] | outcome [9] | outcome [10] | Potency [11] | Potency [12] | outcome [13] | Potency [19] | Potency [14] | outcome [15] | max response [16] 0.934% | Potency [20]

CC(=O)OC[C@H]1O[C@@H](OC(C)=O)[C@H](OC(C)=O)[C@@H]1OC(C)=O
inactive: Potency [1] | outcome [2] | outcome [3] | outcome [18] | outcome [4] | outcome [5] | outcome [6] | Potency [7] | Potency [8] | outcome [9] | outcome [10] | Potency [11] | Potency [12] | Potency [19] | Potency [14] | outcome [15] | max response [16] 5.33% | Potency [20]

CCCCCC1CCCC(=O)O1 (stereo unspecified)
inactive: Potency [1] | outcome [2] | Potency [17] | outcome [3] | outcome [18] | outcome [4] | outcome [5] | outcome [6] | Potency [7] | Potency [8] | outcome [9] | outcome [10] | Potency [11] | Potency [12] | outcome [13] | Potency [19] | Potency [14] | outcome [15] | max response [16] 7.32% | Potency [20]

O=C(O)C(=O)Nc1cccc(-c2nn[nH]n2)c1
inactive: Potency [1] | outcome [2] | outcome [18] | outcome [4] | outcome [5] | outcome [10] | Potency [11] | Potency [12] | outcome [13] | Potency [19] | Potency [14] | outcome [15] | max response [16] 0.908%

CC(=O)N1CCN(c2ccc(O)cc2)CC1
inactive: Potency [1] | outcome [2] | outcome [18] | outcome [4] | Potency [7] | outcome [10] | Potency [11] | Potency [12] | outcome [13] | Potency [19] | Potency [14] | outcome [15] | max response [16] 7.56% | Potency [20]

C=CCOC(=O)c1ccc(C(=O)OCC=C)c(C(=O)OCC=C)c1
inactive: Potency [1] | outcome [2] | outcome [3] | outcome [18] | outcome [4] | outcome [5] | outcome [6] | Potency [8] | outcome [9] | outcome [10] | Potency [11] | Potency [12] | outcome [13] | Potency [19] | Potency [14] | outcome [15] | max response [16] 4.3%

CC(C)(c1ccc(Oc2ccc3c(c2)C(=O)OC3=O)cc1)c1ccc(Oc2ccc3c(c2)C(=O)OC3=O)cc1
inactive: Potency [1] | outcome [2] | Potency [17] | outcome [3] | outcome [18] | outcome [4] | outcome [5] | Potency [7] | Potency [8] | outcome [9] | outcome [10] | Potency [11] | Potency [12] | outcome [13] | Potency [19] | Potency [14] | outcome [15] | max response [16] 19.4% | Potency [20]

C[Si]1(C)N[Si](C)(C)N[Si](C)(C)N1
inactive: Potency [1] | outcome [2] | outcome [4] | outcome [5] | outcome [6] | Potency [7] | outcome [10] | Potency [11] | Potency [12] | Potency [19] | Potency [14] | outcome [15] | max response [16] 16.3% | Potency [20]

C=COCCOCCOC=C
inactive: Potency [1] | outcome [2] | outcome [4] | outcome [5] | outcome [6] | Potency [7] | outcome [10] | Potency [11] | Potency [12] | outcome [13] | Potency [19] | Potency [14] | outcome [15] | max response [16] -1.05% | Potency [20]

COc1cc2c(Nc3ccc(Br)cc3F)ncnc2cc1OCC1CCN(C)CC1
inactive: Potency [1] | outcome [2] | outcome [4] | outcome [5] | outcome [6] | Potency [7] | outcome [10] | Potency [11] | Potency [12] | outcome [13] | Potency [19] | Potency [14] | outcome [15] | max response [16] 6.99% | Potency [20]

F[Si-2](F)(F)(F)(F)F
inactive: Potency [1] | outcome [2] | Potency [17] | outcome [3] | outcome [4] | outcome [5] | outcome [6] | Potency [7] | Potency [8] | outcome [9] | outcome [10] | Potency [11] | Potency [12] | outcome [13] | Potency [19] | Potency [14] | outcome [15] | max response [16] -1.11% | Potency [20]

CCOC(=O)CCCCCCCCC(=O)OCC
inactive: Potency [1] | outcome [2] | outcome [4] | outcome [5] | outcome [6] | Potency [7] | outcome [10] | Potency [11] | Potency [12] | outcome [13] | Potency [19] | Potency [14] | outcome [15] | max response [16] 5.25% | Potency [20]

Nc1ccc(C(=O)OCC(O)CO)cc1 (stereo unspecified)
inactive: Potency [1] | outcome [2] | Potency [17] | outcome [3] | outcome [18] | outcome [4] | outcome [5] | outcome [6] | Potency [7] | Potency [8] | outcome [9] | outcome [10] | Potency [11] | Potency [12] | outcome [13] | Potency [19] | Potency [14] | outcome [15] | max response [16] 2.88% | Potency [20]
